Results from PubChem BioAssay (EPA / NIEHS).
Some structures have more than one record in an assay (separate samples or runs), and their calls can disagree. Active and inactive are the calls of the source. The calls were made as follows: active = hit-call score of the fitted dose curve at least 0.9, where 1 is the maximum; inactive = score below 0.9.

Tests used:
Settings in all cases: primary human HUVEC with PBMC; actives raise or lower the signal
[1] = read-out: Interleukin-1 alpha (IL1a), IL1A (gene 3552); test: BSK_LPS_IL1a: BioMAP Diversity Plus: LPS Assay for Interleukin-1 alpha (IL1a) Biomarker Activity (AID 2283080)
Summary of the method: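 Human umbilical vein endothelial cells co-cultured with PBMC and stimulated with LPS; IL-1a measured by ELISA 24 h after dosing. Bidirectional fitting against DMSO; cytotoxicity checked by SRB staining in parallel cultures.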

[2] = read-out: Monocyte Chemoattractant Protein-1 (MCP1), CCL2 (gene 6347); test: BSK_LPS_MCP1: BioMAP Diversity Plus: LPS Assay for Monocyte Chemoattractant Protein-1 (MCP1) Biomarker Activity (AID 2283081);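 as to AC50: secreted MCP-1 protein quantified by ELISA in culture supernatant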
Summary of the method: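 Human umbilical vein endothelial cells co-cultured with PBMC, LPS-stimulated; secreted MCP-1 measured by ELISA 24 h after compound addition. Bidirectional curve fitting against DMSO baseline; SRB total-protein staining in parallel cultures for cytotoxicity.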

[3] = BSK_LPS_PGE2: BioMAP Diversity Plus: LPS Assay for Prostaglandin E2 (PGE2) Biomarker Activity (AID 2283082);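 as to AC50: secreted prostaglandin E2 measured by ELISA in LPS-stimulated co-culture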
Summary of the method: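 HUVEC plus human PBMC co-culture stimulated with LPS; secreted PGE2 quantified by ELISA 24 h after chemical dosing. Activity fitted bidirectionally against DMSO baseline; parallel SRB staining (0.1% SRB after 10% TCA fixation, 560 nm) flags overt cytotoxicity.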

[4] = read-out: Macrophage colony-stimulating factor (MCSF), CSF1 (gene 1435); test: BSK_LPS_MCSF: BioMAP Diversity Plus: LPS Assay for Macrophage colony-stimulating factor (MCSF) Biomarker Activity (AID 2283083)
Summary of the method: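 HUVEC–PBMC co-culture, M-CSF measured by ELISA 24 h after chemical dosing. Fitted in both directions relative to DMSO as negative control; overt cytotoxicity assessed by SRB total-protein staining in parallel cultures.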

[5] = read-out: Tissue Factor, F3 (gene 2152); test: BSK_LPS_TissueFactor: BioMAP Diversity Plus: LPS Assay for Tissue Factor Biomarker Activity (AID 2283084)
Summary of the method: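 Human umbilical vein endothelial cells co-cultured with PBMC were dosed with compound. Cell-surface CD142 was measured by ELISA 24 h later. Activity was fitted bidirectionally against DMSO, with SRB total-protein staining in parallel cultures for cytotoxicity.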

[6] = read-out: Tumor necrosis factor (Homo sapiens) (UniProt P01375); test: BSK_LPS_TNFa: BioMAP Diversity Plus: LPS Assay for Tumour Necrosis Factor alpha (TNFa) Biomarker Activity (AID 2283085);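 also: TNFa protein level quantified by ELISA in the co-culture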
Summary of the method: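 Human umbilical vein endothelial cells co-cultured with PBMC and stimulated with LPS. TNFa was measured by ELISA 24 h after chemical dosing, fitted bidirectionally relative to DMSO.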

[7] = read-out: Vascular cell adhesion molecule 1 (VCAM1), VCAM1 (gene 7412); test: BSK_LPS_VCAM1: BioMAP Diversity Plus: LPS Assay for Vascular cell adhesion molecule 1 (VCAM1) Biomarker Activity (AID 2283086)
Summary of the method: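 Human umbilical vein endothelial cells co-cultured with PBMC and stimulated with LPS; VCAM-1 measured by ELISA 24 h after dosing. Bidirectional curve fitting against DMSO baseline; cytotoxicity tracked in parallel by SRB total-protein staining.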

[8] = read-out: CD40, CD40 (gene 958); test: BSK_SAg_CD40: BioMAP Diversity Plus: SAg Assay for CD40 Biomarker Activity (AID 2283088)
Summary of the method: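 HUVEC plus PBMC co-culture, superantigen-activated, with CD40 read by ELISA 24 h after dosing. Curves fitted in both directions against DMSO. Overt cytotoxicity checked by parallel SRB total-protein staining.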

[9] = read-out: CD69, CD69 (gene 969); test: BSK_SAg_CD69: BioMAP Diversity Plus: SAg Assay for CD69 Biomarker Activity (AID 2283089);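 as to AC50: cell surface CD69 protein quantified by ELISA with fluorescence detection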
Summary of the method: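 Values derive from bidirectional fitting relative to DMSO vehicle. Cells: umbilical vein endothelium plus peripheral blood mononuclear cells, treated 24 h before fluorescent ELISA for CD69.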

[10] = read-out: CD38, CD38 (gene 952); test: BSK_SAg_CD38: BioMAP Diversity Plus: SAg Assay for CD38 Biomarker Activity (AID 2283087)
Summary of the method: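 Human HUVEC plus PBMC co-culture stimulated with superantigen; CD38 measured by ELISA 24 h after chemical dosing. Fluorescence read-out, bidirectional fit against DMSO; cytotoxicity tracked in parallel by SRB and Alamar Blue.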

Measured: AC50

Sequence of Tumor necrosis factor (Homo sapiens) (P01375 whole entry, looked up): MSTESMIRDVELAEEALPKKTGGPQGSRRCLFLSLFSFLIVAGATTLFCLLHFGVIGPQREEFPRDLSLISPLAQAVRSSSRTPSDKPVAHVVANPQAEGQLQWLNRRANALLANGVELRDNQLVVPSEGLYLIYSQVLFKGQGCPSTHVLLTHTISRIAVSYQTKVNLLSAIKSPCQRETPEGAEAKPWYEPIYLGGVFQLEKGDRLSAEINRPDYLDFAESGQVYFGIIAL

COP(=O)(OC)OC=C(Cl)Cl
active: [4] 20 µM | [6] 4.96 µM | [7] 30.1 µM
not listed: [10]
inactive: all other assays above

CCCN(CCC)c1c([N+](=O)[O-])cc(C(F)(F)F)cc1[N+](=O)[O-]
active: [2] 36.2 µM | [4] 20 µM | [7] 29.3 µM | [10] 15.2 µM | [8] 29.5 µM | [9] 30.2 µM
inactive: [3] | [5]

N#CN
not listed: [1] | [6] | [10]
inactive: all other assays above

CCN(CC)C(=O)SCc1ccc(Cl)cc1
active: [3] 7.03 µM
not listed: [1] | [6]
inactive: all other assays above

COP(=S)(OC)Oc1ccc(SC)c(C)c1
active: [3] 30.1 µM | [4] 15.9 µM
inactive: [2] | [5] | [7] | [8] | [9]

O=C(Nc1ccccc1)Nc1cnns1
not listed: [1] | [6] | [10]
inactive: all other assays above

Oc1ccc(Cl)cc1Cc1ccccc1
active: [2] 32.5 µM [middle of 7 runs] | [4] 29.6 µM [middle of 7 runs] | [5] 33.6 µM [middle of 7 runs] | [7] 32.5 µM [middle of 6 runs] | [8] 29.4 µM [middle of 6 runs] | [9] 32.7 µM [middle of 7 runs]

COc1cc(OC)nc(NC(=O)NS(=O)(=O)c2cc(NC=O)ccc2C(=O)N(C)C)n1
not listed: [1] | [6] | [10]
inactive: all other assays above

ClC1C(Cl)C(Cl)C(Cl)C(Cl)C1Cl (centres undefined)
active: [7] 31.3 µM
inactive: [2] | [3] | [4] | [5] | [7] | [8] | [9]

Cc1[nH]c(=O)n(C(C)(C)C)c(=O)c1Cl
active: [9] 3.68 µM
not listed: [1] | [6]
inactive: all other assays above

O=C(NC(=O)c1c(F)cccc1F)Nc1ccc(OC(F)(F)C(F)OC(F)(F)F)c(Cl)c1 (centres undefined)
active: [10] 16.3 µM
not listed: [1] | [6]
inactive: all other assays above

CC(C)OC(=O)Nc1cccc(Cl)c1
active: [3] 6.13 µM
not listed: [1] | [6] | [10]
inactive: all other assays above

CCOC1Oc2ccc(OS(C)(=O)=O)cc2C1(C)C (centres undefined)
active: [9] 18.4 µM
not listed: [1] | [6] | [10]
inactive: all other assays above

COP(=S)(OC)Oc1ccc([N+](=O)[O-])cc1
inactive: [2] | [5] | [7]
active: [3] 14.6 µM | [4] 15.4 µM | [10] 20 µM | [8] 13.8 µM | [9] 15.5 µM

COC(=O)c1ccccc1S(=O)(=O)NC(=O)N(C)c1nc(C)nc(OC)n1
not listed: [1] | [6]
inactive: all other assays above

CNC(=O)/C=C(\C)OP(=O)(OC)OC
not listed: [1] | [6] | [10]
inactive: all other assays above

CCC(C)Nc1c([N+](=O)[O-])cc(C(C)(C)C)cc1[N+](=O)[O-] (centres undefined)
inactive: [2] | [3] | [5]
active: [4] 11.1 µM | [7] 22.8 µM | [8] 30.7 µM | [9] 15.6 µM

CCC(C)(C)C(=O)OC1=C(c2ccc(Cl)cc2Cl)C(=O)OC12CCCCC2
active: [2] 31.2 µM | [4] 17.5 µM | [5] 14.1 µM | [7] 24.4 µM | [10] 10.3 µM | [8] 10.6 µM | [9] 14.9 µM
inactive: [3]

CC1(C)C(C=C(Cl)Cl)C1C(=O)OC(C#N)c1ccc(F)c(Oc2ccccc2)c1 (centres undefined)
active: [3] 5.22 µM
not listed: [1] | [6] | [10]
inactive: all other assays above

COC(=O)c1ccccc1CS(=O)(=O)NC(=O)Nc1nc(OC)cc(OC)n1
active: [9] 5.03 µM
not listed: [1] | [6] | [10]
inactive: all other assays above

CNC(=O)Oc1ccccc1OC(C)C
not listed: [1] | [6]
inactive: all other assays above

CCC(C)(NC(=O)c1cc(Cl)c(C)c(Cl)c1)C(=O)CCl (centres undefined)
active: [2] 12.2 µM | [4] 13 µM | [5] 5.21 µM | [7] 8.9 µM | [8] 7.22 µM | [9] 14.3 µM
inactive: [3]

CC[C@H](C)[C@H]1O[C@]2(C=C[C@@H]1C)C[C@@H]1C[C@@H](C/C=C(\C)[C@@H](O[C@H]3C[C@H](OC)[C@@H](O[C@H]4C[C@H](OC)[C@@H](O)[C@H](C)O4)[C@H](C)O3)[C@@H](C)/C=C/C=C3\CO[C@@H]4[C@H](O)C(C)=C[C@@H](C(=O)O1)[C@]34O)O2 (tested in a mixture with another compound)
inactive: [3] | [5]
active: [2] 8.83 µM | [4] 9.77 µM | [7] 6.17 µM | [8] 5.74 µM | [9] 7.28 µM

O=S(=O)(O)C(F)(F)C(F)(F)C(F)(F)C(F)(F)C(F)(F)C(F)(F)C(F)(F)C(F)(F)F
active: [8] 20 µM
inactive: [2] | [3] | [4] | [5] | [7] | [8] | [9]

CN1CSC(=S)N(C)C1
active: [2] 11.9 µM | [3] 3.85 µM | [4] 10.8 µM | [5] 13.7 µM | [7] 18.3 µM | [10] 23.3 µM | [8] 20 µM | [9] 20 µM

O=C(O)CCCOc1ccc(Cl)cc1Cl
active: [3] 15.2 µM
not listed: [1] | [6] | [10]
inactive: all other assays above

CNC(=O)CSP(=S)(OC)OC
not listed: [1] | [6]
inactive: all other assays above

O=C(O)COc1ccc(Cl)cc1Cl
not listed: [1] | [6] | [10]
inactive: all other assays above
